# Screening results from PubChem BioAssay.
# Mdm2 MdmX PPI: human Mdm2/MdmX binding inhibition; O15151+Q00987; SaOS-2 split-luciferase Mdm2/MdmX complementation, luminescence; inhibition, % at 8 µM; hit rate 3% among 330,000; AID 485346;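 active means inhibition of at least 50% at 8 µM in the primary screen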
# Target sequence (O15151 whole entry, looked up): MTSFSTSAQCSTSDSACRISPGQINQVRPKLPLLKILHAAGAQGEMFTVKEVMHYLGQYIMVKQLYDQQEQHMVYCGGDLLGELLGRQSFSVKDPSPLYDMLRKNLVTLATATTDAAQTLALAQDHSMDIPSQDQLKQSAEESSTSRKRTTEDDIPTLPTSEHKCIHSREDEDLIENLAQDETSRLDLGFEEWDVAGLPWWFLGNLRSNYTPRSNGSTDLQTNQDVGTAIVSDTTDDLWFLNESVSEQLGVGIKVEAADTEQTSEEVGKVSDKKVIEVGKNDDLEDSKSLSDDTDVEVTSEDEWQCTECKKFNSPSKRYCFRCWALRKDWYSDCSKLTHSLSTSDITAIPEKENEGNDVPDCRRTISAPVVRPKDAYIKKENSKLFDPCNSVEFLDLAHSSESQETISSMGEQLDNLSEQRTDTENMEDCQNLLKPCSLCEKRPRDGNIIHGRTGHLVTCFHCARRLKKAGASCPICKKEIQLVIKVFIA
# Target sequence (Q00987 whole entry, looked up): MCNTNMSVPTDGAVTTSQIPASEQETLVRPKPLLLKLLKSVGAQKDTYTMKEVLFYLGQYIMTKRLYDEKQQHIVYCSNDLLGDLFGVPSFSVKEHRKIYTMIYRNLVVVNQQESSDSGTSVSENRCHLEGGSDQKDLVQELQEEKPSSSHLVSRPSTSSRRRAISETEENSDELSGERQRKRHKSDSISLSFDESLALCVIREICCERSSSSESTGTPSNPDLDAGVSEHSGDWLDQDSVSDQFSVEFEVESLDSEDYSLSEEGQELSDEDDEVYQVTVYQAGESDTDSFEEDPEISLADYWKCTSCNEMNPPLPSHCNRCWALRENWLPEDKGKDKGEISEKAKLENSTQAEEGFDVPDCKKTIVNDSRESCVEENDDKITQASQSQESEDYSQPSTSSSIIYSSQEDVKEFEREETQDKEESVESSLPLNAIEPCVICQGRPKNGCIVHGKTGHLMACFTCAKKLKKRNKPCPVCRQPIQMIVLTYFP
# aSyn UTR inh: MLPCN primary screen, SNCA 5' untranslated region; alpha-synuclein 5'UTR reporter, inhibitor activity; inhibition, % (tested at 7.5 µM); hit rate 0.82% among 300,000; in the data active means inhibition above about 60%; inconclusive means no clear call, values can overlap the other calls;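 further: H4 neuroglioblastoma cells stably carrying SNCA 5'UTR luciferase fusion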
# Gli-Sufu antag: Gli-Sufu pathway antagonism | hit rate 0.74% among 340,000 | AID 588413 | inhibition, % at 5 µM | Sufu-KO-LIGHT fibroblasts, Gli luciferase reporter luminescence;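 active means inhibition above about 55%, limit read from the data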
# Jurkat NFkB inh: lowers PMA/ionomycin-induced NF-kB signal in Jurkat cells | PMA/ionomycin-induced NF-kB luciferase reporter, luminescence | inhibition, % at 4 µM | hit rate 0.53% among 330,000 | AID 435003; in the data active means inhibition above about 50%
# KLF5 inhibitor: inhibitors of KLF5 expression; DLD-1 KLF5 promoter-luciferase reporter, luminescence; inhibition, % at 5 µM; hit rate 0.23% among 290,000;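 active means inhibition above a per-plate limit of that plate's mean compound inhibition plus 3 SD, cut at about 60% in these data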;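 further: higher means less KLF5 promoter-driven luciferase light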
# 697 NFkB inh: inhibitors of the PMA/ionomycin-induced NF-kB reporter in 697 B cells. 697 B-cell NF-kB luciferase reporter, 16 h. hit rate 0.33% among 330,000. AID 435022. inhibition, % at 4 µM; in the data active means inhibition above about 35%
# 697 NFkB conf: lowers PMA/ionomycin-induced NF-kB signal in 697 B cells; shares compounds with 697 NFkB inh; 697 B-cell NF-kB luciferase, 16 h; inhibition, % at 4 µM; hit rate 35% among 2,000; AID 449746; in the data active means inhibition mostly above about 28%, no sharp cut-off; inactive means mostly below about 22%
# Mdm2 MdmX conf: human Mdm2/MdmX binding inhibition, confirmed; AID 489028; luminescent assay; shares compounds with Mdm2 MdmX PPI; inhibition, % at 8 µM; hit rate 55% among 10,000; in the data active means inhibition above about 40%
# FLuc counter: full-length luciferase inhibition in Mdm2/MdmX counter-screen; shares compounds with Mdm2 MdmX PPI; SaOS-2 full-length luciferase counterscreen, luminescence; inhibition, % at 8 µM; hit rate 77% among 6,200; AID 504607;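 active means mean inhibition at 8 µM reaching about 37%, which flags the compound as non-specific, limit read from the data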;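 further: p53-null SaOS-2 cells with luciferase driven by a doxycycline-inducible promoter; compound on cells about two nights before reading with doxycycline added after day one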
# Numbers stand for hits; - = inactive; ? = inconclusive; . = not tested or not shown. Hits are enriched below; roughly 4.1% of the tested compounds scored in any of these assays.
SMILES,Mdm2 MdmX PPI,aSyn UTR inh,Gli-Sufu antag,Jurkat NFkB inh,KLF5 inhibitor,697 NFkB inh,697 NFkB conf,Mdm2 MdmX conf,FLuc counter
Cc1cnc(NC(=O)COc2cccc3c2OC(C)(C)C3)s1,77,-,-,-,-,-,-,68,42
Cc1cccc(NC(=O)[C@H](Cc2c[nH]c3ccccc23)NC(=O)[C@@H]2Cc3ccccc3CN2)c1,95,-,-,-,-,-,-,79,-
O=C(O)c1nn(CCOc2c(Cl)cccc2Cl)c(=O)c2ccccc12,69,-,-,-,-,-,-,54,44
CS(=O)(=O)Nc1cccc2[nH]ncc12,-,-,-,-,-,-,.,.,.
C=CCOc1ccc(CN(C)CC(=O)Nc2ccc3c(c2)CCC3)cc1,-,-,-,-,-,-,.,.,.
Cc1cc(C(F)(F)F)c(C#N)c(SCC(=O)Nc2nc3ccccc3s2)n1,66,-,-,-,-,-,-,82,142
COc1ccc(C(=O)NCCCn2nc(C)cc2C)cc1S(=O)(=O)N1CCOCC1,-,.,-,-,.,-,.,.,.
Cn1c(=N)n(CC(=O)c2ccc(Cl)c(Cl)c2)c2ccccc21,78,81,-,-,-,-,-,73,145
O=c1[nH]c2ccccc2c(O)c1-c1cc2ccccc2oc1=O,-,-,.,-,-,-,.,.,.
O=C(CCNC(=O)c1ccc(Br)cc1)NC1CCCc2ccccc21 (stereo not given),88,-,-,-,.,-,-,89,46
Cc1ccc(C)c(N(C(=O)c2csnn2)C(C(=O)NC2CCCCC2)c2cccnc2)c1 (stereo not given),-,-,-,-,-,-,.,.,.
Cn1c(=O)n(C)c2cc(/C=C3/NC(=O)N(Cc4ccccc4)C3=O)ccc21,51,-,-,-,-,47,27,-,88
CCc1c(C)sc(NC(=O)C2CC2c2ccccc2)c1C(N)=O (stereo not given),57,-,-,-,-,-,-,73,55
Cc1oc(S(=O)(=O)N2CCCCC2)cc1NC(=O)Nc1ccc(Cl)cc1,-,-,-,-,-,-,.,.,.
CCOC(=O)C1=C(NC(=S)NC(=O)c2ccccc2)c2ccccc2CC1C(C)C (stereo not given),96,-,-,-,-,-,-,-,.
CCc1ccc(NC(=O)[C@H](Cc2c[nH]c3ccccc23)NC(=O)[C@@H]2Cc3ccccc3CN2)cc1,93,-,-,-,-,-,-,83,-
C/C(N)=C(/C#N)C(=O)COC(=O)c1cc(C)n(-c2ccc(F)cc2)c1C,80,-,-,-,-,-,-,-,.
Cc1ccc(CSCC(=O)Nc2ccccc2C(=O)O)cc1,52,-,-,-,-,-,-,-,.
C=CCOc1ccccc1CN(C(=O)CCl)c1ccc2c(c1)OCO2,90,-,-,-,-,42,32,81,-
Cn1c(CCc2nc3ccccc3[nH]2)nnc1SCC#N,-,-,-,-,-,-,.,.,.
Cc1ccc(C(=O)NNC(=O)CCCCC(=O)NNC(=O)c2ccc(C)cc2)cc1,-,-,-,-,-,-,.,.,.
Cc1noc(C)c1CSc1nc2[nH]ncc2c(=O)n1-c1ccccc1,69,?,-,-,74,55,55,68,61
C#CCn1c(S(=O)(=O)Cc2ccc(C)cc2)nc(-c2ccccc2)c1-c1ccccc1,95,-,-,-,-,-,-,81,55
CCNC(=S)N1C2CCC1CC(NC(=O)Nc1ccc(C(=O)OCC)cc1)C2 (stereo not given),-,-,-,-,-,-,.,.,.
COC(=O)Nc1sccc1C(=O)Nc1sccc1C(=O)OC,61,-,-,-,-,39,-,-,.
SMILES,Mdm2 MdmX PPI,aSyn UTR inh,Gli-Sufu antag,Jurkat NFkB inh,KLF5 inhibitor,697 NFkB inh,697 NFkB conf,Mdm2 MdmX conf,FLuc counter
Cc1ccc(NC(=O)c2nc[nH]c2C(=O)NCCCNC(=O)c2[nH]cnc2C(=O)Nc2ccc(C)cc2)cc1,68,.,-,-,.,36,-,-,.
CC(=O)/C(C#N)=C1\NC(=O)C(Cc2ccccc2C)S1 (stereo not given),83,-,-,-,-,-,-,70,41
O=C(/C=C/Sc1ccccc1)c1ccccc1,52,-,-,-,-,-,-,-,.
CCn1c(SCC(=O)N2c3ccccc3Sc3ccc(Cl)cc32)nc2c1c(=O)n(C)c(=O)n2C,.,.,.,.,-,.,.,.,.
COc1ccccc1N(Cc1ccccc1)S(=O)(=O)c1cccc(C(=O)Nc2ccccn2)c1,67,-,-,-,-,-,-,60,91
CC(/C=N/Nc1nc(C)cc(=O)[nH]1)=C\c1ccccc1,-,-,-,-,-,-,.,.,.
Cc1ccc(NC(=O)c2nc[nH]c2C(=O)NCCCCCNC(=O)OC(C)(C)C)cc1,-,.,-,-,.,-,.,.,.
c1ccc(-c2ccc(-c3nc(-c4ccncc4)no3)cc2)cc1,-,-,-,-,-,-,-,.,.
Nc1c(C(=O)CSc2nc3ccccc3o2)c(=O)[nH]c(=O)n1C1CC1,80,.,-,-,.,-,-,-,.
Cc1noc(/C=C/N(C)C)c1S(=O)(=O)N1CCCC(C(=O)Nc2ccc(F)cc2F)C1 (stereo not given),-,-,-,-,-,-,.,.,.
COc1ccc(/C=C2\SC(=S)N(CCC(=O)N3CCCCC3CCO)C2=O)cc1 (stereo not given),-,-,-,-,-,-,.,.,.
CC(=O)Nc1nc(C)c(-c2csc(Nc3cccc([N+](=O)[O-])c3)n2)s1,90,67,-,-,-,45,-,71,-
COc1cccc(N2CCN(c3ncnc4c3[nH]c3ccc(F)cc34)CC2C)c1 (stereo not given),98,-,91,-,-,71,91,100,-
CN(CC(=O)Nc1ccccc1C(=O)NC1CC1)Cc1cccs1,-,.,-,-,.,-,.,.,.
Oc1ccc(Cc2ccccc2)c2cccnc12,.,.,-,.,.,.,.,.,.
O=C1CCCC2=C1C(c1ccccc1)CC(=O)N2c1ccc(F)cc1F (stereo not given),-,-,-,-,-,-,.,.,.
CC1=CC(C)(C)Nc2ccc(OC(=O)CN3C(=O)c4ccccc4C3=O)cc21,97,-,-,-,-,59,39,-,-
C/C(=C\c1ccco1)CN1CCN(Cc2ccc(C)o2)C(CCO)C1 (stereo not given),-,-,-,-,-,-,.,.,.
COc1ccc2c(c1)CC/C(=C\Nc1ccc3c(c1)OCO3)C2=O,-,-,-,-,-,-,.,.,.
COc1ccc(-c2noc(N3CCC(C(=O)Nc4ccc(OC)cc4OC)CC3)n2)cc1,-,-,-,-,-,-,.,.,.
Cc1cc2nc(-c3ccc(SCC(=O)N4CCc5ccccc54)nc3)[nH]c2cc1C,98,-,-,-,-,-,-,42,65
CC(C)C1N(C(=O)N2CCOCC2)CCN1S(=O)(=O)c1ccccc1 (stereo not given),-,-,-,-,-,-,.,.,.
